From ChEMBL document CHEMBL1961873, “Compounds: GSK PKIS; Assays: Nanosyn kinase panel” (2012)

Experiments:
[1] = molecular target: Dual specificity protein kinase CLK3 (Homo sapiens) (UniProt P49761); details: at 1 µM;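 also: each value is the mean inhibition of CLK3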
[2] = molecular target: Dual specificity tyrosine-phosphorylation-regulated kinase 1A (Homo sapiens) (UniProt Q13627); details: at 0.1 µM
[3] = molecular target: Dual specificity tyrosine-phosphorylation-regulated kinase 1A (Homo sapiens) (UniProt Q13627); details: at 1 µM
[4] = molecular target: Dual specificity tyrosine-phosphorylation-regulated kinase 1B (Homo sapiens) (UniProt Q9Y463); details: at 0.1 µM
[5] = molecular target: Dual specificity tyrosine-phosphorylation-regulated kinase 1B (Homo sapiens) (UniProt Q9Y463); details: at 1 µM
[6] = molecular target: T1, Dual specificity tyrosine-phosphorylation-regulated kinase 2 (Homo sapiens) (UniProt Q92630); details: at 0.1 µM
T1 sequence (whole entry): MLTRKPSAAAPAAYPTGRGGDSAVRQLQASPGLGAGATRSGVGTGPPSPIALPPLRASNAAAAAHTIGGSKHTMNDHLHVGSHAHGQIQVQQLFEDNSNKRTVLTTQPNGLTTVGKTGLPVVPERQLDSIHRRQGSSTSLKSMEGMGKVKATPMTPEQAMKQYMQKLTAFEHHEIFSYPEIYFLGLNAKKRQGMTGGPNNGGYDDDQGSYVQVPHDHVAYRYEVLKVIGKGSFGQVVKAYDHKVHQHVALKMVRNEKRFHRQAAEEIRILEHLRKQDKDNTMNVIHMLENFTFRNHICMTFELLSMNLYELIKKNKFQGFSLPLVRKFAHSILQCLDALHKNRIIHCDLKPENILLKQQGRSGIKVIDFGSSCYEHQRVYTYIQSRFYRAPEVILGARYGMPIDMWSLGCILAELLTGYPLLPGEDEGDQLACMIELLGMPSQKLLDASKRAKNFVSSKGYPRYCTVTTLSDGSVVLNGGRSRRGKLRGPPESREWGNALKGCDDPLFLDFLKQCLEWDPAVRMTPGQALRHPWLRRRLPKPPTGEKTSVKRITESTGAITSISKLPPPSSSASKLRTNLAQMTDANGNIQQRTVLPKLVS

[7] = molecular target: T1, Dual specificity tyrosine-phosphorylation-regulated kinase 2 (Homo sapiens); details: at 1 µM
[8] = molecular target: Glycogen synthase kinase-3 alpha (Homo sapiens) (UniProt P49840); details: at 0.1 µM
[9] = molecular target: Glycogen synthase kinase-3 alpha (Homo sapiens) (UniProt P49840); details: at 1 µM
[10] = molecular target: Glycogen synthase kinase-3 beta (Homo sapiens) (UniProt P49841); details: at 0.1 µM
[11] = molecular target: Glycogen synthase kinase-3 beta (Homo sapiens) (UniProt P49841); details: at 1 µM
[12] = molecular target: Homeodomain-interacting protein kinase 1 (Homo sapiens) (UniProt Q86Z02); details: at 0.1 µM
[13] = molecular target: Homeodomain-interacting protein kinase 1 (Homo sapiens) (UniProt Q86Z02); details: at 1 µM
[14] = molecular target: T2, Homeodomain-interacting protein kinase 4 (Homo sapiens) (UniProt Q8NE63); details: at 0.1 µM
T2 sequence (whole entry): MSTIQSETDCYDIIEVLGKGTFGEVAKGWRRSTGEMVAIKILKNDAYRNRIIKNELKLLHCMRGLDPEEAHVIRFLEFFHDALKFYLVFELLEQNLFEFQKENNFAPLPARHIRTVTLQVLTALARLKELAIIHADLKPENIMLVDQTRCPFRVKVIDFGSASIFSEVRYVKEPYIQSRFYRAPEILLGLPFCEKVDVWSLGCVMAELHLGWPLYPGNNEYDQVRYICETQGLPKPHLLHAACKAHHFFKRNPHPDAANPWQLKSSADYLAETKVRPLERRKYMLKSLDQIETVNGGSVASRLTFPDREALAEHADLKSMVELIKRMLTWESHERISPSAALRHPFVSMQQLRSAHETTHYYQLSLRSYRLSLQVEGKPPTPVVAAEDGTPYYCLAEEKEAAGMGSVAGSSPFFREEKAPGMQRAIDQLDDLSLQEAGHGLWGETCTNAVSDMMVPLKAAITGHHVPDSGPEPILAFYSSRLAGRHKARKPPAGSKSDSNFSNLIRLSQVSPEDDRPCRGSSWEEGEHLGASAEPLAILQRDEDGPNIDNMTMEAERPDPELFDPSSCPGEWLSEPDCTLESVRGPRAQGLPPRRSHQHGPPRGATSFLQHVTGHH

[15] = molecular target: T2, Homeodomain-interacting protein kinase 4 (Homo sapiens); details: at 1 µM
[16] = molecular target: Mitogen-activated protein kinase 9 (Homo sapiens) (UniProt P45984); details: at 0.1 µM
[17] = molecular target: Mitogen-activated protein kinase 9 (Homo sapiens) (UniProt P45984); details: at 1 µM
[18] = molecular target: Mitogen-activated protein kinase 1 (Homo sapiens) (UniProt P28482); details: at 0.1 µM
[19] = molecular target: Mitogen-activated protein kinase 1 (Homo sapiens) (UniProt P28482); details: at 1 µM
[20] = molecular target: Mitogen-activated protein kinase 3 (Homo sapiens) (UniProt P27361); details: at 0.1 µM;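 also: each value is a mean inhibition figure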
Chain of Mitogen-activated protein kinase 3 (Homo sapiens) (P27361 whole entry): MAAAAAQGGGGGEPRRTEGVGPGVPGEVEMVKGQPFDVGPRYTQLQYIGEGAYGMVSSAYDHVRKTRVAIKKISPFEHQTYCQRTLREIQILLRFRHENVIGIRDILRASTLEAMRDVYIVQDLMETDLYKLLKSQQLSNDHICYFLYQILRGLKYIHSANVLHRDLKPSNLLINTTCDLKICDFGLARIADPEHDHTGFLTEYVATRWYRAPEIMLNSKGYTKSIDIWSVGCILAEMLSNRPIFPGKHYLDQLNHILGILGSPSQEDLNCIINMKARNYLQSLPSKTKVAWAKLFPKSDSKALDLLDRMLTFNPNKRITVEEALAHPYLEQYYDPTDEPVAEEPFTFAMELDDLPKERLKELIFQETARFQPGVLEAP

Chain of Mitogen-activated protein kinase 1 (Homo sapiens) (P28482 whole entry): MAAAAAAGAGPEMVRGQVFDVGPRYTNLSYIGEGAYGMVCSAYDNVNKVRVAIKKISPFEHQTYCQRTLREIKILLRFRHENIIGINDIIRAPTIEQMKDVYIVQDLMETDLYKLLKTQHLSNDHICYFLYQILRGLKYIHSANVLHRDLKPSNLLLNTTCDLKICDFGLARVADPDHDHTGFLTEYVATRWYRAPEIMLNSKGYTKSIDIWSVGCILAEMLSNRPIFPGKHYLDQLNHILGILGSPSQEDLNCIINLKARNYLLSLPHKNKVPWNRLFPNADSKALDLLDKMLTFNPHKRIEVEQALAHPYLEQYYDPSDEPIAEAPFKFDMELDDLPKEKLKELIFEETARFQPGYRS
Chain of Glycogen synthase kinase-3 alpha (Homo sapiens) (P49840 2-483 limits assumed): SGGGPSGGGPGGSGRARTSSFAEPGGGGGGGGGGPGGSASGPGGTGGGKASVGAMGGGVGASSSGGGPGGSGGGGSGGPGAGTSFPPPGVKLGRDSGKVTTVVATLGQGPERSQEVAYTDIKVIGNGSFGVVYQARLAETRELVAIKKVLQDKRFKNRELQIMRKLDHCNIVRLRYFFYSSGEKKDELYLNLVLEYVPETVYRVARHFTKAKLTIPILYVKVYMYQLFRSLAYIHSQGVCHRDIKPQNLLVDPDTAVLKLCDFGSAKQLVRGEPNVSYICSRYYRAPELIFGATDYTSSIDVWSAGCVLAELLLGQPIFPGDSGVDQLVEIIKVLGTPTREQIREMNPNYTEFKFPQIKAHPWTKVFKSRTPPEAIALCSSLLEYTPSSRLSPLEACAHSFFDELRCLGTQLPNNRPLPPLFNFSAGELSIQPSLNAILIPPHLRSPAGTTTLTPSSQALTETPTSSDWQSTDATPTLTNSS
Chain of Mitogen-activated protein kinase 9 (Homo sapiens) (P45984 whole entry, looked up): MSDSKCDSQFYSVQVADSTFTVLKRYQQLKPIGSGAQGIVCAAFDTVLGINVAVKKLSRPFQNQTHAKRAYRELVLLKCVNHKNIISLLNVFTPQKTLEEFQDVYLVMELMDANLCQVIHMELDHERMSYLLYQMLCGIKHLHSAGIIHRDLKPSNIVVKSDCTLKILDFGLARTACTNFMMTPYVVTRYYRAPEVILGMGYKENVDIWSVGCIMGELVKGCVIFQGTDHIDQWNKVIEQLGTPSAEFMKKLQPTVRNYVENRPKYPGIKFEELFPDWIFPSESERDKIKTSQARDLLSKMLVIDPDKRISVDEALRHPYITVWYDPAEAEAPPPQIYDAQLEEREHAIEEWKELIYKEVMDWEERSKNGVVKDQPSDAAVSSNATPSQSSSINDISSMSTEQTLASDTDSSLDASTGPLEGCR
Chain of Glycogen synthase kinase-3 beta (Homo sapiens) (P49841 whole entry, looked up): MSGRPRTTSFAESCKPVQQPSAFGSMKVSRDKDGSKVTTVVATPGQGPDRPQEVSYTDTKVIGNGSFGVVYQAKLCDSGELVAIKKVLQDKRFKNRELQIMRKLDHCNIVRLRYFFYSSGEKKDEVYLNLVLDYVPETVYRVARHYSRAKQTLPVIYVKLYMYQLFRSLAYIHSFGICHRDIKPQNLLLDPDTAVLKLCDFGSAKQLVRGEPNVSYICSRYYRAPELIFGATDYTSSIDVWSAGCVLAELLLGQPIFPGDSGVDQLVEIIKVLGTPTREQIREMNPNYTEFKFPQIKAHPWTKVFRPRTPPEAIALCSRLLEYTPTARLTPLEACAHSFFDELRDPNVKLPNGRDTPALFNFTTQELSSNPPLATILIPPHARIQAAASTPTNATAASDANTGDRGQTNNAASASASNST
Chain of Dual specificity protein kinase CLK3 (Homo sapiens) (P49761 whole entry, looked up): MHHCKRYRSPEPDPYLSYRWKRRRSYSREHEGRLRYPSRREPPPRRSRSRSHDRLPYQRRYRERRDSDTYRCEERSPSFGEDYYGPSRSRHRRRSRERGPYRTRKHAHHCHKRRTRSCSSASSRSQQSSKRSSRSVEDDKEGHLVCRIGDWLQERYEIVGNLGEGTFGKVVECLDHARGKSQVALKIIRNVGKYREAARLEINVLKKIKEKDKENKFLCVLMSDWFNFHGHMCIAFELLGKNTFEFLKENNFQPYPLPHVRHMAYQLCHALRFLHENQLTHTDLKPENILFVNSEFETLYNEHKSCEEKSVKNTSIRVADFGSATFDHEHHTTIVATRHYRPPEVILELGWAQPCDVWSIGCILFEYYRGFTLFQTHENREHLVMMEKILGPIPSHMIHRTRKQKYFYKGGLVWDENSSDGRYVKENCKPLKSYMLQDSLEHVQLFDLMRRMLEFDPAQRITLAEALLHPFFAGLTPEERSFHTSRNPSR
Chain of Homeodomain-interacting protein kinase 1 (Homo sapiens) (Q86Z02 whole entry, looked up): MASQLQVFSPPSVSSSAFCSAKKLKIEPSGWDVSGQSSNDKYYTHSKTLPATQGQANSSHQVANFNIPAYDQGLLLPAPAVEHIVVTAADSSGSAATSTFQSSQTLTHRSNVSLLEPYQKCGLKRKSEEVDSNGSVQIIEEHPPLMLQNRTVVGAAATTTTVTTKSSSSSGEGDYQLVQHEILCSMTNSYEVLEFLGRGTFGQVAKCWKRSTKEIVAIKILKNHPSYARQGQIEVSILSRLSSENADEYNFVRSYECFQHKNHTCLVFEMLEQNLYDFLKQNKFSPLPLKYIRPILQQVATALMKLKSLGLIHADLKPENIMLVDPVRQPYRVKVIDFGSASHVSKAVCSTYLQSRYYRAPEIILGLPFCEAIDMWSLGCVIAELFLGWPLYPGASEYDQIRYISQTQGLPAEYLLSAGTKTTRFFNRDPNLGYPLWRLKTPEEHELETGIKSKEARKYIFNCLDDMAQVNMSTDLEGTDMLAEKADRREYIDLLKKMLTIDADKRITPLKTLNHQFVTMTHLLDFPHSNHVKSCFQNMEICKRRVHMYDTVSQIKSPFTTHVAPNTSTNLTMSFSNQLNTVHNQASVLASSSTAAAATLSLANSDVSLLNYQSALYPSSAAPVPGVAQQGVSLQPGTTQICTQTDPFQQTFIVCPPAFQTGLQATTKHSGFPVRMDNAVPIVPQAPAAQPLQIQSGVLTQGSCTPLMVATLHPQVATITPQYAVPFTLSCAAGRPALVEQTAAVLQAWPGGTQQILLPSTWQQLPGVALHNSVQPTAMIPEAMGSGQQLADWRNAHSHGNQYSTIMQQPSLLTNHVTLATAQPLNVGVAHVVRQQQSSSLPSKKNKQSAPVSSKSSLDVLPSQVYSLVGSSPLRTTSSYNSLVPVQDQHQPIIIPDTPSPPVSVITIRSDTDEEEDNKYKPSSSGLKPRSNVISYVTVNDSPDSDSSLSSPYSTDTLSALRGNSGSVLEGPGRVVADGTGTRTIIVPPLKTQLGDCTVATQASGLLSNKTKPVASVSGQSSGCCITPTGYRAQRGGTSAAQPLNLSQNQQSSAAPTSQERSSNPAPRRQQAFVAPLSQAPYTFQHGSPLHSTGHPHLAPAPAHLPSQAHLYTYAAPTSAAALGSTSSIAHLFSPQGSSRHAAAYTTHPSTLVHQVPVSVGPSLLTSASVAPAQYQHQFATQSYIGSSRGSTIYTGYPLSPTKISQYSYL
Chain of Dual specificity tyrosine-phosphorylation-regulated kinase 1B (Homo sapiens) (Q9Y463 whole entry, looked up): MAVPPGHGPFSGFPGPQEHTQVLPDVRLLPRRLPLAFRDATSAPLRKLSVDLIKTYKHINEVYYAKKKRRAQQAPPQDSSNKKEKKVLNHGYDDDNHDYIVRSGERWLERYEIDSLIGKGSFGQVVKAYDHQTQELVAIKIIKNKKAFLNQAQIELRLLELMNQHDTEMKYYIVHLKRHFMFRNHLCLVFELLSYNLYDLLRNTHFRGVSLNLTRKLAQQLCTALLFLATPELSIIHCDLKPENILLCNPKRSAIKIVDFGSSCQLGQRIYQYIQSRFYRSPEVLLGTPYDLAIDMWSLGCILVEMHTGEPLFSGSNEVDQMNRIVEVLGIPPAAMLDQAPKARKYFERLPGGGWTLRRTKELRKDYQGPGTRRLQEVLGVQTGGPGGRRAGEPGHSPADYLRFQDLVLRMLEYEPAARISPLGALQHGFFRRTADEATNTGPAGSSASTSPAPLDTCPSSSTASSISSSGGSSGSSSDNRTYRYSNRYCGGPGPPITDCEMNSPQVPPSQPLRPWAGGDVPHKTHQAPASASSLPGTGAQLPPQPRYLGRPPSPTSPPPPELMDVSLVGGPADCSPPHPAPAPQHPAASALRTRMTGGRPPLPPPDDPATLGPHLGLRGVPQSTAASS

Structure (SMILES) | inhibition [1] | inhibition [2] | inhibition [3] | inhibition [4] | inhibition [5] | inhibition [6] | inhibition [7] | inhibition [8] | inhibition [9] | inhibition [10] | inhibition [11] | inhibition [12] | inhibition [13] | inhibition [14] | inhibition [15] | inhibition [16] | inhibition [17] | inhibition [18] | inhibition [19] | inhibition [20]
COc1cc2c(cc1Nc1nc(Nc3ccsc3C(N)=O)c3cc[nH]c3n1)N(C(=O)CN(C)C)CCC2(C)C | 4.74% | 4.97% | 15.5% | 1.64% | 10.2% | 4.55% | 6.57% | 7.63% | 21.1% | 5.85% | 17% | 0.05% | 7.66% | -0.16% | 6.13% | 7.73% | 13.9% | 4.87% | 12.2% | 3.02%
COc1cc(N2CCN(C(C)C)CC2)ccc1Nc1nc(Nc2ccc(F)cc2C(N)=O)c2cc[nH]c2n1 | 13.2% | 45.2% | 86.5% | 49.1% | 76.6% | 5.36% | 36.4% | 3.88% | 5.19% | 2.71% | 7.27% | 33.9% | 73.7% | 44.8% | 75.1% | 65.5% | 89.1% | 2.91% | 15.3% | 2.87%
CS(=O)(=O)CCNCc1coc(-c2ccc3ncnc(Nc4ccc(OCc5ccccc5)cc4)c3c2)c1 | 0.66% | 1.48% | 2.33% | -0.25% | 1.83% | 3.02% | 4.76% | 2.99% | 4.78% | 2.21% | 6.33% | -1.59% | 2.97% | 0.96% | 8.92% | 1.82% | 2.72% | 2.46% | 3.11% | 3.44%
COc1cccc(-n2ncc3c(N/N=C/c4ccc(F)cc4)ncnc32)c1 | 6.29% | 6.93% | 24.2% | 4.09% | 16.3% | 5.25% | 18.8% | 64% | 87.7% | 54.6% | 83% | 11.9% | 27.1% | 9.35% | 20.9% | 1.94% | 4.28% | 5.5% | 2.32% | 2.41%
COc1ccc2c(-c3ccnc(Nc4cccc(OC(F)(F)F)c4)n3)cnn2n1 | 52.8% | 16% | 60.8% | 32.6% | 77.2% | 4.32% | 16% | 28.1% | 81.1% | 21.2% | 73.2% | 84.8% | 91.7% | 51.3% | 83% | 1.35% | 11.4% | 2.96% | 7.52% | 5.36%
COc1ccc(-c2cc(-c3c[nH]nc3-c3ccccn3)ccn2)cc1 | 1.7% | 2.83% | 6.71% | -0.15% | 2.54% | 4.14% | 3.1% | 3.67% | 5.27% | 3.56% | 6.22% | 4.42% | 4.88% | 2.68% | -2.34% | 4.47% | 9.74% | 4.07% | 5.26% | 3.56%
NS(=O)(=O)c1ccc(N/N=C2\C(=O)Nc3ccc4ncccc4c32)cc1 | 15% | 18.6% | 61.6% | 13% | 54.8% | 6.76% | 35.7% | 55.3% | 80.9% | 53.5% | 80.2% | 19.7% | 64.7% | 6.71% | 40% | 6.07% | 33.7% | 14.9% | 55.5% | 6.45%
N#Cc1c(NC(=O)c2ccc(F)cc2)sc2c1CCCC2 | 0.61% | 0.28% | 3.62% | -0.66% | 1.05% | -0.13% | 0.26% | 0.69% | 2.28% | -0.51% | 3.45% | -1.95% | -1.66% | -1.19% | -0.61% | 2.17% | 2.49% | 0.39% | 1.25% | -1.04%
COc1ccc(-c2oc3ncnc(N)c3c2-c2ccc(NC(=O)Nc3cc(C(F)(F)F)ccc3F)cc2)cc1 | 4.8% | 0.67% | 2.07% | -0.07% | 2.26% | 1.92% | 5.52% | 3.93% | 17.3% | 3.17% | 15.2% | 13.5% | 62% | 68.7% | 88.8% | 7.38% | 19.9% | 7.13% | 6.23% | 3.48%
NC(=O)c1sc(-n2cnc3ccc(C(F)(F)F)cc32)cc1OCc1ccccc1Br | 4.85% | 2.74% | 8.54% | -0.4% | 2.27% | 2.93% | 4.03% | 1.26% | 7.48% | -0.61% | 3.8% | 0.1% | 2.51% | 1.27% | 4.18% | 3.06% | 5.5% | 2.67% | 4.49% | 3.25%
COc1ccc(-c2nn3ncccc3c2-c2ccnc(Nc3ccc4c(c3)OCCO4)n2)cc1 | -0.46% | -0.47% | -2.81% | -0.35% | -3.65% | 0.08% | -3.08% | 0.99% | 2.53% | -0.07% | 5.33% | -7.34% | -0.07% | 0.08% | -1.16% | 13% | 64.6% | -0.01% | 0.95% | 3.56%
COc1cccc(-c2c[nH]c3c(N/N=C/c4ccncc4)ncnc23)c1 | 14% | 16.1% | 58.5% | 11.3% | 50.5% | 11.7% | 57.8% | 78.9% | 83.5% | 76.6% | 83.5% | 5.99% | 41.7% | 10.1% | 43.2% | 2.08% | 8.51% | 1.55% | 5.09% | 1.78%
COc1ccc2[nH]c3c4[nH]c5ccc(OC)cc5c4c4c(c3c2c1)C(=O)NC4=O | 4.44% | 10.1% | 43.1% | 2.55% | 26.1% | 6.81% | 29% | 1.75% | 6.24% | 3.92% | 14.7% | 5.17% | 20.7% | 4.28% | 22.8% | 4.65% | 21.7% | 3.5% | 5.44% | 4.93%
CCn1c(-c2nonc2N)nc2c(C#CC(C)(C)O)nc(OC[C@H](N)c3ccccc3)cc21 | 0.92% | 1.72% | 2.24% | 0.98% | 2.57% | 3.62% | 4.79% | 36.8% | 73.6% | 30% | 71.2% | -1.18% | 12.3% | 3.08% | 6.13% | 7.43% | 9.81% | 2.37% | 5.04% | 3.72%
